{"source": "the supplement of paper PMC12282887", "experiment_in_all_cases": "promoter activity interaction Z-score (Lux/OD deviation from empty-vector control); higher = stronger promoter induction by the compound", "key": {"[1]": {"tested_on": "E. coli BW25113 ompFp lux reporter", "method_in_brief": "(§1)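 E. coli BW25113 (wild type or marA, soxS or rob deletion) carrying low-copy luxCDABE promoter reporters grew in 40 µl LB Lennox in 384-well plates at 37°C. Each compound was tested at four 1:2 dilutions in biological duplicates. OD600 and luminescence were read every 30 min for 12 h. Areas were taken over 0–8 h (wild type) or 1–9 h (mutants), and wells below 10% of median growth area were removed. The score is the Z-transformed residual of growth-normalised luminescence fitted against the empty-vector control.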"}, "[2]": {"tested_on": "E. coli BW25113 robp lux reporter", "method_in_brief": "as §1"}, "[3]": {"tested_on": "E. coli BW25113 soxSp lux reporter", "method_in_brief": "as §1"}, "[4]": {"tested_on": "E. coli BW25113 tolCp lux reporter", "method_in_brief": "as §1"}, "[5]": {"conditions": "47.4 µg/ml, genetic background: wild type"}, "[6]": {"conditions": "47.4 µg/ml, genetic background: ΔmarA"}, "[7]": {"conditions": "47.4 µg/ml, genetic background: Δrob"}, "[8]": {"conditions": "47.4 µg/ml, genetic background: ΔsoxS"}, "[9]": {"conditions": "94.8 µg/ml, genetic background: wild type"}, "[10]": {"conditions": "94.8 µg/ml, genetic background: ΔmarA"}, "[11]": {"conditions": "94.8 µg/ml, genetic background: Δrob"}, "[12]": {"conditions": "94.8 µg/ml, genetic background: ΔsoxS"}, "[13]": {"conditions": "11.9 µg/ml, genetic background: wild type"}, "[14]": {"conditions": "11.9 µg/ml, genetic background: ΔmarA"}, "[15]": {"conditions": "11.9 µg/ml, genetic background: Δrob"}, "[16]": {"conditions": "11.9 µg/ml, genetic background: ΔsoxS"}, "[17]": {"conditions": "23.7 µg/ml, genetic background: wild type"}, "[18]": {"conditions": "23.7 µg/ml, genetic background: ΔmarA"}, "[19]": {"conditions": "23.7 µg/ml, genetic background: Δrob"}, "[20]": {"conditions": "23.7 µg/ml, genetic background: ΔsoxS"}}, "note": "± gives the standard deviation of the averaged measurements."}
{"smiles": "NCCc1ccc(O)c(O)c1", "note": "[Dopamine]", "values": [{"measurement": "promoter activity interaction Z-score", "setting": "[1]; [5]", "result": "0.112 ± 0.24"}, {"measurement": "promoter activity interaction Z-score", "setting": "[1]; [6]", "result": "-0.55 ± 0.36"}, {"measurement": "promoter activity interaction Z-score", "setting": "[1]; [7]", "result": "-0.52 ± 0.2"}, {"measurement": "promoter activity interaction Z-score", "setting": "[1]; [8]", "result": "-0.843 ± 0.13"}, {"measurement": "promoter activity interaction Z-score", "setting": "[1]; [9]", "result": "-0.811 ± 0.18"}, {"measurement": "promoter activity interaction Z-score", "setting": "[1]; [10]", "result": "-0.358 ± 0.12"}, {"measurement": "promoter activity interaction Z-score", "setting": "[1]; [11]", "result": "-0.473 ± 0.64"}, {"measurement": "promoter activity interaction Z-score", "setting": "[1]; [12]", "result": "-1.22 ± 0.11"}, {"measurement": "promoter activity interaction Z-score", "setting": "[2]; [13]", "result": "0.58 ± 0.43"}, {"measurement": "promoter activity interaction Z-score", "setting": "[2]; [14]", "result": "-0.0165 ± 0.28"}, {"measurement": "promoter activity interaction Z-score", "setting": "[2]; [15]", "result": "-0.285 ± 0.42"}, {"measurement": "promoter activity interaction Z-score", "setting": "[2]; [16]", "result": "-0.285 ± 0.27"}, {"measurement": "promoter activity interaction Z-score", "setting": "[2]; [17]", "result": "0.285 ± 0.52"}, {"measurement": "promoter activity interaction Z-score", "setting": "[2]; [18]", "result": "1.42 ± 1.2"}, {"measurement": "promoter activity interaction Z-score", "setting": "[2]; [19]", "result": "-0.0375 ± 0.68"}, {"measurement": "promoter activity interaction Z-score", "setting": "[2]; [20]", "result": "0.593 ± 1.6"}, {"measurement": "promoter activity interaction Z-score", "setting": "[2]; [5]", "result": "0.737 ± 0.14"}, {"measurement": "promoter activity interaction Z-score", "setting": "[2]; [6]", "result": "-0.645 ± 0.12"}, {"measurement": "promoter activity interaction Z-score", "setting": "[2]; [7]", "result": "-0.805 ± 0.17"}, {"measurement": "promoter activity interaction Z-score", "setting": "[2]; [8]", "result": "-1.1 ± 0.16"}, {"measurement": "promoter activity interaction Z-score", "setting": "[2]; [9]", "result": "-0.828 ± 0.0096"}, {"measurement": "promoter activity interaction Z-score", "setting": "[2]; [10]", "result": "0.583 ± 0.9"}, {"measurement": "promoter activity interaction Z-score", "setting": "[2]; [11]", "result": "-1.32 ± 0.2"}, {"measurement": "promoter activity interaction Z-score", "setting": "[2]; [12]", "result": "-2.04 ± 0.13"}, {"measurement": "promoter activity interaction Z-score", "setting": "[3]; [13]", "result": "0.474 ± 0.25"}, {"measurement": "promoter activity interaction Z-score", "setting": "[3]; [14]", "result": "-0.0183 ± 0.11"}, {"measurement": "promoter activity interaction Z-score", "setting": "[3]; [15]", "result": "-0.0377 ± 0.026"}, {"measurement": "promoter activity interaction Z-score", "setting": "[3]; [16]", "result": "-0.0441 ± 0.24"}, {"measurement": "promoter activity interaction Z-score", "setting": "[3]; [17]", "result": "0.394 ± 0.015"}, {"measurement": "promoter activity interaction Z-score", "setting": "[3]; [18]", "result": "0.0576 ± 0.031"}, {"measurement": "promoter activity interaction Z-score", "setting": "[3]; [19]", "result": "-0.0399 ± 0.15"}, {"measurement": "promoter activity interaction Z-score", "setting": "[3]; [20]", "result": "-0.277 ± 0.03"}, {"measurement": "promoter activity interaction Z-score", "setting": "[3]; [5]", "result": "0.201 ± 0.11"}, {"measurement": "promoter activity interaction Z-score", "setting": "[3]; [6]", "result": "-0.0617 ± 0.12"}, {"measurement": "promoter activity interaction Z-score", "setting": "[3]; [7]", "result": "-0.00712 ± 0.2"}, {"measurement": "promoter activity interaction Z-score", "setting": "[3]; [8]", "result": "-0.3 ± 0.13"}, {"measurement": "promoter activity interaction Z-score", "setting": "[3]; [9]", "result": "-0.211 ± 0.15"}, {"measurement": "promoter activity interaction Z-score", "setting": "[3]; [10]", "result": "-0.1512 ± 0.0014"}, {"measurement": "promoter activity interaction Z-score", "setting": "[3]; [11]", "result": "-0.176 ± 0.19"}, {"measurement": "promoter activity interaction Z-score", "setting": "[3]; [12]", "result": "-0.581 ± 0.061"}, {"measurement": "promoter activity interaction Z-score", "setting": "[4]; [13]", "result": "0.393 ± 0.4"}, {"measurement": "promoter activity interaction Z-score", "setting": "[4]; [14]", "result": "-0.496 ± 0.057"}, {"measurement": "promoter activity interaction Z-score", "setting": "[4]; [15]", "result": "-0.398 ± 0.89"}, {"measurement": "promoter activity interaction Z-score", "setting": "[4]; [16]", "result": "0.889 ± 0.7"}, {"measurement": "promoter activity interaction Z-score", "setting": "[4]; [17]", "result": "0.663 ± 0.58"}, {"measurement": "promoter activity interaction Z-score", "setting": "[4]; [18]", "result": "0.117 ± 0.58"}, {"measurement": "promoter activity interaction Z-score", "setting": "[4]; [19]", "result": "-0.413 ± 0.2"}, {"measurement": "promoter activity interaction Z-score", "setting": "[4]; [20]", "result": "-0.0415 ± 0.32"}, {"measurement": "promoter activity interaction Z-score", "setting": "[4]; [5]", "result": "-0.164 ± 0.13"}, {"measurement": "promoter activity interaction Z-score", "setting": "[4]; [6]", "result": "-0.559 ± 0.79"}, {"measurement": "promoter activity interaction Z-score", "setting": "[4]; [7]", "result": "-0.226 ± 0.6"}, {"measurement": "promoter activity interaction Z-score", "setting": "[4]; [8]", "result": "-0.165 ± 0.64"}, {"measurement": "promoter activity interaction Z-score", "setting": "[4]; [9]", "result": "-0.754 ± 0.24"}, {"measurement": "promoter activity interaction Z-score", "setting": "[4]; [10]", "result": "-0.55 ± 0.46"}, {"measurement": "promoter activity interaction Z-score", "setting": "[4]; [11]", "result": "-0.192 ± 0.73"}, {"measurement": "promoter activity interaction Z-score", "setting": "[4]; [12]", "result": "-1 ± 0.74"}]}
